# Screens as filed in PubChem BioAssay.
# SENP8 block-1 – blocks the human protease SENP8; purified SENP8, Z-RLRGG-aminoluciferin cleavage, luminescence; inhibition, % at 10 µM; 330,000 compounds, 1.2% hits; AID 2540; in the data active = inhibition above about 50%
# Target sequence (Q96LD8 whole entry, looked up): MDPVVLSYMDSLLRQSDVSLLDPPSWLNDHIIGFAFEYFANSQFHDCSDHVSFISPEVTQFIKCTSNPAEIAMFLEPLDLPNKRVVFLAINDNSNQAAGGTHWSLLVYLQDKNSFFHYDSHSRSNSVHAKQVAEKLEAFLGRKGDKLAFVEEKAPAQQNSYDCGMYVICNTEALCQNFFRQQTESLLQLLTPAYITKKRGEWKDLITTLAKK
# LGR2 inh – inhibitors of bursicon-induced Drosophila LGR2 receptor cAMP signaling; inhibition, % at 9.99 µM; AID 720647; 380,000 compounds, 0.35% hits; HEK293 LGR2, CRE-luciferase, bursicon-stimulated, 4 h;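 active = drop in luminescence signal, shown as inhibition above about 50% in the replicate tests, limit read from the data, passing the limit was not always enough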;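 note: agonist challenge used bursicon conditioned medium at about half maximal strength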
# SENP7 block – SENP7 protease inhibition | 330,000 compounds, 1.5% hits | Q9BQF6 | recombinant SENP7, Z-RLRGG-aminoluciferin luminescence, 40 min | inhibition, % at 5 µM;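 active = inhibition above about 50% at the single test dose, limit read from the data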
# SENP6 block – inhibitors of human SENP6 protease | Q9GZR1 | Recombinant SENP6 catalytic domain, aminoluciferin luminescence | inhibition, % at 10 µM | 330,000 compounds, 1.8% hits;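 active = inhibition above about 50% at the single tested dose, limit read from the data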
# HSP90 inh – inhibitors of HSP90 luciferase refolding in rabbit reticulocyte lysate; luciferase refolding luminescence, 3 h; inhibition, % at 5.6 µM; 290,000 compounds, 0.91% hits;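 active = inhibition above the screen-wide mean plus 3 SD, computed separately per campaign, cut at about 16% in these data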;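 note: inhibitors lower the luminescence because luciferase stays unfolded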
# SENP8 block-2 – SENP8 (human) protease inhibition; inhibition, % at 20 µM; Q96LD8; 360,000 compounds, 0.64% hits; recombinant SENP8, Nedd8 substrate fluorescence; AID 602440; in the data active = inhibition mostly above about 40%, no sharp cut-off; inactive = mostly below about 27%
# SENP8 confirm – human SENP8 inhibition, confirmed; AID 488912; 6,200 compounds, 40% hits; Recombinant SENP8, Z-RLRGG-aminoluciferin luminescence, 60 min; inhibition, % at 12.5 µM; shares compounds with SENP7 block;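 active = mean inhibition across replicates above about 50%, limit read from the data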
# SENP6 conf – confirmation of human SENP6 protease inhibitors | shares compounds with SENP7 block | recombinant SENP6, Z-RLRGG-aminoluciferin luminescence | inhibition, % at 12.5 µM | 6,200 compounds, 58% hits | AID 488915
# SENP7 conf – human SENP7 inhibition, confirmed; inhibition, % at 12.5 µM; AID 488917; 6,200 compounds, 69% hits; recombinant SENP7, Z-RLRGG-aminoluciferin luminescence, 40 min; shares compounds with SENP7 block
# Casp3 SENP sel – selectivity test for SENP inhibitors: human caspase-3 inhibition | shares compounds with SENP7 block | purified caspase-3, Z-DEVD-aminoluciferin luminescence, 60 min | inhibition, % at 12.5 µM | 6,200 compounds, 60% hits | AID 488918;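 active = mean inhibition above about 50%, limit read from the data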
# Target sequence (P42574 28-227 limits assumed): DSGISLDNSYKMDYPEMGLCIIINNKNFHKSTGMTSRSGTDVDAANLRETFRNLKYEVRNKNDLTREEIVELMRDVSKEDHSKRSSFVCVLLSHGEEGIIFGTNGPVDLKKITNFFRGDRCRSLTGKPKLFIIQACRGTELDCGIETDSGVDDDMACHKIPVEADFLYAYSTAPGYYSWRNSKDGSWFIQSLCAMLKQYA
# Luc interf – interferes with luciferase luminescence in SENP counter-screen; shares compounds with SENP7 block; Pre-incubated SENP8/Z-RLRGG-aminoluciferin, luciferase luminescence interference; inhibition, % at 12.5 µM; 6,200 compounds, 39% hits; AID 488919;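 active = mean inhibition above about 50% when retested at one dose, limit read from the data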
# A number is an active result; - = inactive; . = not tested or not shown. Most compounds without a hit are left out; they make up all but 2.3% or so of the library.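 Rule for the calls, unless noted: active = mean inhibition above about 50% in the one-dose retest (limit read from the data); inactive = the rest.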
SMILES,SENP8 block-1,LGR2 inh,SENP7 block,SENP6 block,HSP90 inh,SENP8 block-2,SENP8 confirm,SENP6 conf,SENP7 conf,Casp3 SENP sel,Luc interf
Cc1nn(-c2ccc(Cl)cc2Cl)c(=O)c2ccccc12,-,-,-,-,-,-,.,.,.,.,.
Cc1noc(C)c1NC(=O)Nc1ccc2c(c1)C(=O)N([C@@H](C)CO)C[C@@H](C)[C@H](CN(C)Cc1ccc(C(=O)O)cc1)O2,.,-,.,.,.,.,.,.,.,.,.
Clc1cc(Cl)c2nc(N3CCCC3)sc2c1,-,.,-,-,-,-,.,.,.,.,.
N/C(=N\OC(=O)c1cccc2ccccc12)c1ccccn1,69.2,-,77.4,79.6,-,-,80.6,79.4,93.9,78.7,84.3
COc1ccc2c(c1O)C(=O)c1ccccc1C2=O,-,.,-,-,-,.,.,.,.,.,.
C[C@@H]1CN([C@H](C)CO)C(=O)c2cc(-c3ccccc3F)cnc2O[C@@H]1CN(C)C(=O)c1ccccn1,.,-,.,.,.,.,.,.,.,.,.
COc1ccccc1NC(=O)c1csc2c1CCCC2,-,.,-,-,-,-,.,.,.,.,.
Fc1ccc(-n2nnc(-c3cccnc3)n2)cc1,-,-,-,-,-,-,.,.,.,.,.
Fc1ccc(-c2nnc(-c3ccc(Cl)cc3Cl)o2)cc1,72.2,-,92.4,74.2,-,-,59.7,64.8,86.0,79.3,-
Cc1cccc(N=C2NC(=O)/C(=C/c3cccs3)S2)c1,-,.,-,52,-,-,-,-,-,-,-
O/N=C(/CCc1ccccc1)c1ccc2c(c1)OCCO2,-,-,52,-,-,-,70,69,88,-,72
C[C@@H]1CN([C@@H](C)CO)C(=O)c2cccc(NC(=O)CCCCCC(=O)Nc3ccccc3N)c2O[C@@H]1CN(C)C(=O)NC1CCCCC1,.,-,.,.,.,.,.,.,.,.,.
Nc1ccc2nc(-c3ccccc3)cnc2c1,52,-,-,67,.,-,-,68,88,74,71
O=C(COc1ccc(Cl)cc1Cl)OCn1nnc2ccccc2c1=O,-,.,-,-,-,-,.,.,.,.,.
Cc1ccc(NC(=O)C(=O)NNC(=O)c2cccs2)cc1,55,-,-,57,-,-,-,-,79,83,-
CC1=NN(C(N)=S)C(=O)C1N=Nc1ccc(Cl)cc1Cl (stereo not drawn),93.6,-,-,91.4,-,-,81.4,85.6,93.7,71.5,66.9
COC(=O)C[C@H]1CC[C@H]2[C@@H](COc3ccc(NC(=O)NCc4ccccc4)cc3C(=O)N2C)O1,.,-,.,.,.,.,.,.,.,.,.
O=[N+]([O-])c1ccc(/C=N/n2cnc3ccccc32)s1,-,-,-,73,-,-,-,-,-,-,-
Cc1csc(-c2coc3cc(O)cc(C)c3c2=O)n1,91,-,-,95,-,-,-,92,98,90,-
Cc1ccc2oc(-c3ccc(NC(=O)c4cccnc4)cc3)nc2c1,-,-,-,-,-,-,.,.,.,.,.
S=C(Nc1ccccc1)N1N=CCC1c1ccccc1 (stereo not drawn),-,.,-,-,-,-,.,.,.,.,.
N/C(=N\OC(=O)c1ccc(Cl)c(Cl)c1)c1cccnc1,-,.,64,67,-,-,-,-,-,-,-
C[C@@H]1CN([C@H](C)CO)C(=O)c2cc(C#Cc3ccccn3)cnc2O[C@@H]1CN(C)Cc1ccncc1,.,-,.,.,.,.,.,.,.,.,.
Cc1cccc(Nc2nc(-c3ccc(F)c(C)c3)cs2)n1,-,-,55.0,52.9,-,-,-,59.8,75.6,-,-
CC(=O)Nc1ccc(N/C=C/C(=O)c2ccc(Cl)cc2)cc1,-,-,-,-,-,-,.,.,.,.,.
SMILES,SENP8 block-1,LGR2 inh,SENP7 block,SENP6 block,HSP90 inh,SENP8 block-2,SENP8 confirm,SENP6 conf,SENP7 conf,Casp3 SENP sel,Luc interf
Cc1cccc(/C=N/Nc2nncc3ccccc23)c1,90,-,96,92,-,-,74,94,102,94,-
O=C(/C=C/Nc1ccccc1)c1ccc(Oc2ncccn2)cc1,65,.,82,76,-,-,-,58,59,82,-
Cc1ccc(N/C=C/C(=O)c2ccccc2)cc1Br,-,-,83,63,-,-,-,-,-,-,-
Oc1ccc(-c2cnc3ccccc3n2)cc1,84,-,71,90,.,-,82,82,97,87,86
O=c1c2cc([N+](=O)[O-])cc([N+](=O)[O-])c2[nH]n1-c1ccccc1,-,.,-,64.5,-,-,54.9,50.6,78.9,71.3,73.0
CCC(=O)Nc1c(C#N)c2nc3ccccc3nc2n1-c1ccccc1C,-,.,-,54.5,-,-,-,-,-,-,-
Cc1cc(=O)[nH]c(S/C=C/c2ccccc2)n1,77,-,90,64,-,-,89,90,98,94,89
O=C(CCc1ccccc1)c1ccc2c(c1)OCCCO2,-,.,-,58,-,-,-,-,76,-,-
O=C(O)c1ccccc1N=Nc1c(O)[nH]c2ccc([N+](=O)[O-])cc12,95,.,94,99,-,-,98,98,101,94,-
Cc1cccc(Nc2nc(-c3ccc(O)c(O)c3)cs2)n1,-,-,-,64.7,-,-,-,-,71.1,-,67.4
Cc1ccc(-c2csc(NC(=O)/C=C/c3ccco3)c2C(=O)O)cc1,89,-,72,86,-,-,68,97,101,96,67
Cc1ccc(-c2nc(N=Nc3ccc(O)cc3)n[nH]2)cc1,-,-,-,-,-,-,.,.,.,.,.
C[C@H]1CN([C@@H](C)CO)C(=O)Cc2cc(NC(=O)CCCCCC(=O)Nc3ccccc3N)ccc2O[C@@H]1CN(C)C(=O)Nc1ccc(F)cc1,.,-,.,.,.,.,.,.,.,.,.
Fc1ccc(-c2nnc(-c3ccc(Cl)cc3)o2)cc1,-,.,55.5,-,-,-,-,-,-,-,-
Cc1ccc(NC(=O)c2ccc3c(c2)OCCO3)nc1,-,-,54,56,.,-,-,-,81,81,60
O=C(C1=C[C@@H](c2coc3ccccc3c2=O)C[C@@H](OCCCCO)O1)N1CCN(Cc2ccccc2)CC1,-,-,-,-,-,-,.,.,.,.,.
O=C(Nc1nnc(CCc2ccccc2)s1)c1cccc(F)c1,-,-,61,-,-,-,-,-,-,-,-
